Common to all, as to assay: DAPPL (digital affinity profiling via proximity ligation, sequencing); 10 mM Tris-HCl pH 7.5, 50 mM NaCl, 1 mM DTT, 4% glycerol, room temperature, 30 min; GST-TFs on glutathione beads, 16-mer random dsDNA library, 0.1% formaldehyde crosslink after washing; high values mean tight binding
For one test, the target named is T1, FEV (Homo sapiens, UniProt Q99581 1-238).
T1 sequence: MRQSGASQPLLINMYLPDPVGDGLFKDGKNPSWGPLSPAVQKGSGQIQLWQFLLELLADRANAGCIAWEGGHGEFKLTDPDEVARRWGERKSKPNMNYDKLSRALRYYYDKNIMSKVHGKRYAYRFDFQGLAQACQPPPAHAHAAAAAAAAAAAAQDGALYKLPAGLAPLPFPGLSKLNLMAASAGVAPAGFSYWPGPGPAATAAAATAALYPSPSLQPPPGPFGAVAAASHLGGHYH
Conditions: protein: recombinant; tags: N-terminal GST; dsDNA, one strand shown. The gist of the method: (§1)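 Binding signal is each hexamer's read frequency for a factor divided by its frequency in the tag-only sample. The factors were GST-fused human transcription factors from yeast, captured on glutathione beads, DNA-barcoded and pooled with that sample. Pools were incubated with 200 nmole of a random double-stranded 16-mer DNA library in Tris/NaCl/DTT/glycerol buffer at room temperature for 30 min, then washed, crosslinked with 0.1% formaldehyde, proximity-ligated with BsaI/T4 ligase (1 h, 37 °C), PCR-amplified and sequenced on an Illumina NextSeq500.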

The next test concerns the target ETV5 (Homo sapiens, UniProt P41161 1-510). As to conditions: protein: recombinant; tags: N-terminal GST; dsDNA, one strand shown. Summed up:
as §1

In a further test the target is HSF1 (Homo sapiens, UniProt Q00613 1-529). As to conditions: protein: recombinant; tags: N-terminal GST; chain copies: 3; dsDNA, one strand shown. The gist of the method: as §1
The next test addresses T2, SPIC (Homo sapiens, UniProt Q8N5J4 1-248).
T2 sequence: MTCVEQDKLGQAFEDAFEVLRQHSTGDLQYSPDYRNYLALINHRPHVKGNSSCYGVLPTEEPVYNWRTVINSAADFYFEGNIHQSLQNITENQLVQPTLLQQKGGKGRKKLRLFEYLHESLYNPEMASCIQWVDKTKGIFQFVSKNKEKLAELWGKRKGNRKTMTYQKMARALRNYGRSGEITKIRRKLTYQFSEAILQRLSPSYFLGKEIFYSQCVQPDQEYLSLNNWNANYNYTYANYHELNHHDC
Conditions: protein: recombinant; tags: N-terminal GST; dsDNA, one strand shown. The gist of the method: as §1

In another test the target is ELF4 (Homo sapiens, UniProt Q99607 1-663). Conditions: protein: recombinant; tags: N-terminal GST; dsDNA, one strand shown. The gist of the method: as §1
The next test addresses T3, ELK4 (Homo sapiens, UniProt P28324-2 1-405).
T3 sequence: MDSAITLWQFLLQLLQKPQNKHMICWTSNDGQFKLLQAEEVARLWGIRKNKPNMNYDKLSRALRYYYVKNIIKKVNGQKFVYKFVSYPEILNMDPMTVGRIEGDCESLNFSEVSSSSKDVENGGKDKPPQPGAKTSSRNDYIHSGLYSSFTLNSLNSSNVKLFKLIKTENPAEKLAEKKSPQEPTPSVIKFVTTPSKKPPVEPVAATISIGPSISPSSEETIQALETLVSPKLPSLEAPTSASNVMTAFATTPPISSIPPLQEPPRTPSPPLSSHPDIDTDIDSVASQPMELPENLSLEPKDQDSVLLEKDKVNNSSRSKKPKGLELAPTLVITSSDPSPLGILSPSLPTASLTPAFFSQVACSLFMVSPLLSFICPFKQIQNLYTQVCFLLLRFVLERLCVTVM
As to conditions: protein: recombinant; tags: N-terminal GST; dsDNA, one strand shown. The gist of the method:
as §1

In another test the target is T4, ETV2 (Homo sapiens, UniProt O00321 1-342).
T4 sequence: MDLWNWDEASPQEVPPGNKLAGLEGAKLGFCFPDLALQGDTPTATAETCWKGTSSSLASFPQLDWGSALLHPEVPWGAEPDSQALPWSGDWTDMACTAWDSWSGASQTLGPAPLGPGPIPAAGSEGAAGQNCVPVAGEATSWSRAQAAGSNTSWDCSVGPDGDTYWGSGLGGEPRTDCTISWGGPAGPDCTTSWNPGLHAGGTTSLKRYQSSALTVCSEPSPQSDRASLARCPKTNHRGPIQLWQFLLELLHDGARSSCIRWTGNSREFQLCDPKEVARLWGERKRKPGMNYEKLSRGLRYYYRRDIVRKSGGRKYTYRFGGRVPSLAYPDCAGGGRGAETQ
Conditions: protein: recombinant; tags: N-terminal GST; dsDNA, one strand shown. The gist of the method: as §1

Another test has as its target T5, ELF3 (Homo sapiens, UniProt P78545 1-371).
T5 sequence: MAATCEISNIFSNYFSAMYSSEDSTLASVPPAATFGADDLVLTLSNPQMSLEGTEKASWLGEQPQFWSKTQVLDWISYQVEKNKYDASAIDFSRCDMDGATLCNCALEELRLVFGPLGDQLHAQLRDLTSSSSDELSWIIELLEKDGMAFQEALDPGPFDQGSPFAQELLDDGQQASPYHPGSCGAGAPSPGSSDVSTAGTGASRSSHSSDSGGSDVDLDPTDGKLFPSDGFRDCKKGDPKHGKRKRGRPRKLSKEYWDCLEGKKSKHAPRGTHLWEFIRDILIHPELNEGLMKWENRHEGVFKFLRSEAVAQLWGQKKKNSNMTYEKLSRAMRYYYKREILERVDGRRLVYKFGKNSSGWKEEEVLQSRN
As to conditions: protein: recombinant; tags: N-terminal GST; dsDNA, one strand shown. Summed up: as §1

The target of a further test is CRX (Homo sapiens, UniProt O43186 1-299). As to conditions: protein: recombinant; tags: N-terminal GST; dsDNA, one strand shown. The gist of the method:
as §1

The target of another test is ETV1 (Homo sapiens, UniProt P50549 1-477). As to conditions: protein: recombinant; tags: N-terminal GST; dsDNA, one strand shown. Summed up: as §1
For the next test, the target named is T6, ERF (Homo sapiens, UniProt P50548 1-548).
T6 sequence: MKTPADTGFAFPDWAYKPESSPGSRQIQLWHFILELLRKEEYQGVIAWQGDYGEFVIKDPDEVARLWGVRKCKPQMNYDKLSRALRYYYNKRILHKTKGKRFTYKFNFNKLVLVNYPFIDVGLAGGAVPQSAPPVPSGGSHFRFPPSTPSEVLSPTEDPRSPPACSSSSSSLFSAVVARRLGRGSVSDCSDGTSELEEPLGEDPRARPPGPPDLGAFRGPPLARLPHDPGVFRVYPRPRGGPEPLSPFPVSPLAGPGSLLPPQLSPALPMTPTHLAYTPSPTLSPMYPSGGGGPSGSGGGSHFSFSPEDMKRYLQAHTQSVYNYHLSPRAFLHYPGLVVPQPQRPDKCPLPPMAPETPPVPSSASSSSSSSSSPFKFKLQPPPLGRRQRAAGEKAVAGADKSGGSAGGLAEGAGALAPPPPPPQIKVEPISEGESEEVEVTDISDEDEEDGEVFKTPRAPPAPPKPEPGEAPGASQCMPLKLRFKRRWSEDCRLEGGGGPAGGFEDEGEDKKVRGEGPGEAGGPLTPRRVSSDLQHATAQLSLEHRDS
As to conditions: protein: recombinant; tags: N-terminal GST; dsDNA, one strand shown. Summed up: as §1

For the next test, the target named is T7, ETV3L (Homo sapiens, UniProt Q6ZN32 1-361).
T7 sequence: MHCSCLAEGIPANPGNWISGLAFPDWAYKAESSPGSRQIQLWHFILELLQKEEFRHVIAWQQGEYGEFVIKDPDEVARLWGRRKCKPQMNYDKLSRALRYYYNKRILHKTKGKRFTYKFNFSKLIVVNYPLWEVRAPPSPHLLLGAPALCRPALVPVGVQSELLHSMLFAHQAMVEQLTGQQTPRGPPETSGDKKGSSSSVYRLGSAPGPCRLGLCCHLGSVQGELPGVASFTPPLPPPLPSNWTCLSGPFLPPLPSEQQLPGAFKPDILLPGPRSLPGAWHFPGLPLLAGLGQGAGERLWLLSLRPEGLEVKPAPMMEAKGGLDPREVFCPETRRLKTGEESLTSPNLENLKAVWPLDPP
As to conditions: protein: recombinant; tags: N-terminal GST; dsDNA, one strand shown. Summed up:
as §1

The target of the next test is T8, ETS2 (Homo sapiens, UniProt P15036 1-469).
T8 sequence: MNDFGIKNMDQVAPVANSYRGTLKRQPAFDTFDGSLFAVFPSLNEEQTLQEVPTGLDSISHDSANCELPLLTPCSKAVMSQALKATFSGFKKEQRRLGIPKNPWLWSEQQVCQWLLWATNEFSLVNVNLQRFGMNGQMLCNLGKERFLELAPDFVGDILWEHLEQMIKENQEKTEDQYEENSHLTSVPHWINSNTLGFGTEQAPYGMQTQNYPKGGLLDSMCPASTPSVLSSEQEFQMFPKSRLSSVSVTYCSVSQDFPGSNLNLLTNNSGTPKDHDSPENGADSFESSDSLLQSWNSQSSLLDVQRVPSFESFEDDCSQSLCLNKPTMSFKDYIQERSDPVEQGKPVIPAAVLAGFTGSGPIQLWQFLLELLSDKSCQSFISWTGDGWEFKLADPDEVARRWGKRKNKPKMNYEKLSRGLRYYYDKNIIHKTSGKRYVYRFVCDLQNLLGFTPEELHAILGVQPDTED
As to conditions: protein: recombinant; tags: N-terminal GST; dsDNA, one strand shown. The gist of the method: as §1

The target of another test is T9, SPDEF (Homo sapiens, UniProt O95238 1-335).
T9 sequence: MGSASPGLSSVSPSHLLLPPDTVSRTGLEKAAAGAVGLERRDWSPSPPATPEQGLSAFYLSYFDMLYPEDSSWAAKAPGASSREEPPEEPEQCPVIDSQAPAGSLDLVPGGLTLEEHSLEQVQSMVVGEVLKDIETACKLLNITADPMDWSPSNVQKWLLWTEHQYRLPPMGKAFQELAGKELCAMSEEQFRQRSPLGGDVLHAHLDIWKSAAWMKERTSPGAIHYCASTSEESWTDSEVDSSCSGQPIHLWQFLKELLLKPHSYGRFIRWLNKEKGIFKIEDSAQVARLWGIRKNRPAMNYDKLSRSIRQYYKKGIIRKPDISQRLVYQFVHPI
Conditions: protein: recombinant; tags: N-terminal GST; dsDNA, one strand shown. Summed up: as §1

The target of the next test is T10, ETV7 (Homo sapiens, UniProt Q9Y603 1-341).
T10 sequence: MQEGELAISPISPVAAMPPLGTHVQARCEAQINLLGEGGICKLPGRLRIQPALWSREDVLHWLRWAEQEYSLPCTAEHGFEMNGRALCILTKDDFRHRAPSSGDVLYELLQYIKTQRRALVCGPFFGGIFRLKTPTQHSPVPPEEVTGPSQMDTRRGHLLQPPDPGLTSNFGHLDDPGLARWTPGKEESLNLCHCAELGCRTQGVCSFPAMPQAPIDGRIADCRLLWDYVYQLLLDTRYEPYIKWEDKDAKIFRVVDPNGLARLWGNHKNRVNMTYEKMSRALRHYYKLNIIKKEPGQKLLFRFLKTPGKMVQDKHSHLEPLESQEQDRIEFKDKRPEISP
As to conditions: protein: recombinant; tags: N-terminal GST; dsDNA, one strand shown. Summed up: as §1

The target in the next test is T11, ELF5 (Homo sapiens, UniProt Q9UKW6-2 1-255).
T11 sequence: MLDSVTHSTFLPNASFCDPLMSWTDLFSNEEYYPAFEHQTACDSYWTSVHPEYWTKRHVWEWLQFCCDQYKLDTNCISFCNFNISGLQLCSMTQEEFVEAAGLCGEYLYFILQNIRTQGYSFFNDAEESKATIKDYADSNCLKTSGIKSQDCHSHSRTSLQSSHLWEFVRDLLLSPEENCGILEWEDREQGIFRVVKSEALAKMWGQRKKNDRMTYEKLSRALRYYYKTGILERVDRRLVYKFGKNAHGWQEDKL
As to conditions: protein: recombinant; tags: N-terminal GST; dsDNA, one strand shown. Summed up: as §1

A further test has as its target T12, ETV3 (Homo sapiens, UniProt P41162-2 1-143).
T12 sequence: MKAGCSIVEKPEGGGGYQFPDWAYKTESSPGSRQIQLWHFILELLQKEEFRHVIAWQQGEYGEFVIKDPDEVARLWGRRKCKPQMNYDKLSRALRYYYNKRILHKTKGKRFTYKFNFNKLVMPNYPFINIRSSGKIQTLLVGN
Conditions: protein: recombinant; tags: N-terminal GST; dsDNA, one strand shown. Summed up: as §1

Another test deals with ETV6 (Homo sapiens, UniProt P41212 1-452). Conditions: protein: recombinant; tags: N-terminal GST; dsDNA, one strand shown. Summed up: as §1

Consider one sequence from PMC7862700, “An all-to-all approach to the identification of sequence-specific readers for epigenetic DNA modifications on cytosine”.

Sequence of ETV6 (P41212 whole entry): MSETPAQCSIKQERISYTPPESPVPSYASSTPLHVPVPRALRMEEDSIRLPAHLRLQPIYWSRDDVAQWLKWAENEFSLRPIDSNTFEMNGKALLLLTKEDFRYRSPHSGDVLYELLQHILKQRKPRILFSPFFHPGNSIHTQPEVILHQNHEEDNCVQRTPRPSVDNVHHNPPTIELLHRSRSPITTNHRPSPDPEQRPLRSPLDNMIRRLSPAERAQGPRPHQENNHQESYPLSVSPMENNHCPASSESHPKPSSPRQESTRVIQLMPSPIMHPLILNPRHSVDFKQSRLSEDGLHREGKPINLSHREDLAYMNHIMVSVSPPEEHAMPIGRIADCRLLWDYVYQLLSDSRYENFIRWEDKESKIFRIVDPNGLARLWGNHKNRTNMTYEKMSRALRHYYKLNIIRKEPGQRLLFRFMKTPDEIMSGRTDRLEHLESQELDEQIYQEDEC
Sequence of ETV5 (P41161 whole entry): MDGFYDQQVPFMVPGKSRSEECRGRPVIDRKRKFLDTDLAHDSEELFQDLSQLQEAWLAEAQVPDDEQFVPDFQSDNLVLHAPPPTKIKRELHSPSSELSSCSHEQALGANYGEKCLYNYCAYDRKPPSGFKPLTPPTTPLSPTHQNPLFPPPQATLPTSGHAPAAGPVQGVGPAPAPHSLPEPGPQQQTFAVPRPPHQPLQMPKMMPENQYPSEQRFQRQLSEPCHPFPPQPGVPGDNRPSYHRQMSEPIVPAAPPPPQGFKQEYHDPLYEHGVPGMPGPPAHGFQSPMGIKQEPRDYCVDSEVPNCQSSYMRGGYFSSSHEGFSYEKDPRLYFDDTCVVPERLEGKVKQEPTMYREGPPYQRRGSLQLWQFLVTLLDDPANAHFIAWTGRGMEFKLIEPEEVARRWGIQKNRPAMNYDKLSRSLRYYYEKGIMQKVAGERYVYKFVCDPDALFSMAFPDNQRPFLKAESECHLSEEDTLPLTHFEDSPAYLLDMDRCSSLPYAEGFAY
Sequence of ELF4 (Q99607 whole entry): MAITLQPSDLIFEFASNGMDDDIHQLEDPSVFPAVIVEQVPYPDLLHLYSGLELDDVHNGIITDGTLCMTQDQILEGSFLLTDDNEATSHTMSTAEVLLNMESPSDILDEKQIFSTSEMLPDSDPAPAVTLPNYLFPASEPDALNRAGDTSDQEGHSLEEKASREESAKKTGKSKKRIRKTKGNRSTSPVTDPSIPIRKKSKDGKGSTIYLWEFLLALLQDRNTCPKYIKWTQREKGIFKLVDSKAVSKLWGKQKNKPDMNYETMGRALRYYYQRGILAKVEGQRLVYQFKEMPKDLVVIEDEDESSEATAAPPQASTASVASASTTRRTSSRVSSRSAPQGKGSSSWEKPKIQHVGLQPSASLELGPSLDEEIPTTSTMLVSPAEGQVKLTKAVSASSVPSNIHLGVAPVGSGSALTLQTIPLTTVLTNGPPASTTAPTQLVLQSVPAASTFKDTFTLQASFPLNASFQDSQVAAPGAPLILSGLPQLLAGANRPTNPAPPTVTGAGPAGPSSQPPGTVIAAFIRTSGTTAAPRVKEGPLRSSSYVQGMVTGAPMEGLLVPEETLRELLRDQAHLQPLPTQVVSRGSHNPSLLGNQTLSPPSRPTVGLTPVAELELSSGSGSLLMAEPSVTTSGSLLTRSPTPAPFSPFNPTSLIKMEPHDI
Sequence of HSF1 (Q00613 whole entry): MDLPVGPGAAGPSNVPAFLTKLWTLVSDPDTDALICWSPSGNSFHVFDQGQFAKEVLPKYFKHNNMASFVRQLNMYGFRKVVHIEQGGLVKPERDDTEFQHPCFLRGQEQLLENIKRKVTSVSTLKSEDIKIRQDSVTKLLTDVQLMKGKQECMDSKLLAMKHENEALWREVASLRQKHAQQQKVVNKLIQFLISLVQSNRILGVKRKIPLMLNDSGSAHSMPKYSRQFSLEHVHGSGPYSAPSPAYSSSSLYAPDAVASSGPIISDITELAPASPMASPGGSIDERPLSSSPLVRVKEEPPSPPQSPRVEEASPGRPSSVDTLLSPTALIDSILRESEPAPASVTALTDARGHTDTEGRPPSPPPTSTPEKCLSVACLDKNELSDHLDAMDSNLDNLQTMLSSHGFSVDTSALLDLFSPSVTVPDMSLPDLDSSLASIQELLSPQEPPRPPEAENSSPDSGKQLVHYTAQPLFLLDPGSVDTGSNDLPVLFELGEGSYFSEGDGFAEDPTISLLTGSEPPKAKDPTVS
Sequence of ETV1 (P50549 whole entry): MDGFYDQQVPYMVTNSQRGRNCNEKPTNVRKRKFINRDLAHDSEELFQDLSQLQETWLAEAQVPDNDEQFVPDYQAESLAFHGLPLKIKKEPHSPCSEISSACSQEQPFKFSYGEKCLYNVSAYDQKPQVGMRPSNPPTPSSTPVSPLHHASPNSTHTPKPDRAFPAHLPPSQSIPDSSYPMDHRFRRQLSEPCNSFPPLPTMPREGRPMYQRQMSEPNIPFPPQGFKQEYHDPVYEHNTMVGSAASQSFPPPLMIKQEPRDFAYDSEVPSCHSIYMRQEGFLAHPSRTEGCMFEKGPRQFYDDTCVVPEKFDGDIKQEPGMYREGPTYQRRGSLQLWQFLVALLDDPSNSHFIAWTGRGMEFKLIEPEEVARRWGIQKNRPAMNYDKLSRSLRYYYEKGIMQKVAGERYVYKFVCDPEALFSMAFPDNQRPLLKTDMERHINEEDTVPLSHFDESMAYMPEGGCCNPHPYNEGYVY
Sequence of CRX (O43186 whole entry): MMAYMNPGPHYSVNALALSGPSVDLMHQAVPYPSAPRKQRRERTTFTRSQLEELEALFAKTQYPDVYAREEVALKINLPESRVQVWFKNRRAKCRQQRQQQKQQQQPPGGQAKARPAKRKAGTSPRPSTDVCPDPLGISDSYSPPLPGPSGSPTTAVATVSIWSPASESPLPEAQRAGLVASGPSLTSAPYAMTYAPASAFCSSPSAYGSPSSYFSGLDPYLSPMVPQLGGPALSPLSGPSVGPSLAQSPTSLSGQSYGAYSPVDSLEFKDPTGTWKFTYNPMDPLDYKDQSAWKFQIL

Regarding AATTAT, the binding signal with FEV is 1.25 fold enrichment (6-mer frequency, TF over GST control); in the test with ETV5, 1.29 fold enrichment (6-mer frequency, TF over GST control); with HSF1 it was 1.55 fold enrichment (6-mer frequency, TF over GST control); with SPIC it was 1.33 fold enrichment (6-mer frequency, TF over GST control); with ELF4, 1.16 fold enrichment (6-mer frequency, TF over GST control); with ELK4, 1.12 fold enrichment (6-mer frequency, TF over GST control). Moreover, the binding signal in the test with ETV2 was 1.28 fold enrichment (6-mer frequency, TF over GST control); with ELF3, 1.27 fold enrichment (6-mer frequency, TF over GST control); with CRX it was 2.05 fold enrichment (6-mer frequency, TF over GST control); with ETV1 it was 1.26 fold enrichment (6-mer frequency, TF over GST control); in the test with ERF, 1.15 fold enrichment (6-mer frequency, TF over GST control); with ETV3L it was 1.26 fold enrichment (6-mer frequency, TF over GST control). Moreover, the binding signal is 1.27 fold enrichment (6-mer frequency, TF over GST control) with ETS2; 1.24 fold enrichment (6-mer frequency, TF over GST control) with SPDEF; 1.23 fold enrichment (6-mer frequency, TF over GST control) with ETV7; 1.24 fold enrichment (6-mer frequency, TF over GST control) with ELF5; 1.28 fold enrichment (6-mer frequency, TF over GST control) in the test with ETV3; 1.2 fold enrichment (6-mer frequency, TF over GST control) in the test with ETV6.
